# GLP1R inv ag: GLP-1 receptor (human) inverse agonism; P43220; HEK293 GLP-1R CRE-luciferase, luminescence, 24 h; GLP-1R form is constitutively active; Potency, µM (titrated, usually from 38.3 µM), usual class: inhibitors; 1.6% of 410,000 active; AID 624417; note: nearly all actives have a fitted effect of over 55% in size
#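 Assay principle: reduced luminescence from a cAMP-responsive reporter in HEK293 cells co-expressing a constitutively active GLP-1R. Conditions: 24 hr compound incubation, 37 deg C, 5% CO2.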
# D3 ag: D3 dopamine receptor (human) agonism; D3R DiscoveRx beta-arrestin cells, luminescence, 90 min; AID 652048; max activation, %; P35462; 0.58% of 410,000 active; in the data active = max activation above about 30%
# Target sequence (P35462 whole entry, looked up): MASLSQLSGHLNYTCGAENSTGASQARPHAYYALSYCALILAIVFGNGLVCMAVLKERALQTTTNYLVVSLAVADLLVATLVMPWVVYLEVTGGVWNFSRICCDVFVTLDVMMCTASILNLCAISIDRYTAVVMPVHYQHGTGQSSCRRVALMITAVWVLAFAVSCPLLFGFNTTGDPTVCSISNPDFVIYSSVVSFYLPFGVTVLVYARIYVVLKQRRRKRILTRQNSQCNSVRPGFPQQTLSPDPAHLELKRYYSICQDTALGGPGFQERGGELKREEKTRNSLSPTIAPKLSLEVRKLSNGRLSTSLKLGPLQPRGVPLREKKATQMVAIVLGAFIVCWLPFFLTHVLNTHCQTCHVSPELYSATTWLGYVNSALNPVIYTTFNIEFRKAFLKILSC
#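 Agonist mode: compounds and dopamine controls were applied to plated cells for 90 min at 37 degrees C after an overnight attachment at 1500 cells/well. Luminescent read-out followed 30 - 60 minutes at room temperature with DiscoveRx detection reagent.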
# GLP1R ag: activates the human GLP-1 receptor | P43220 | HEK293 GLP-1R CRE-luciferase, luminescence, 4-6 h; cells express a hypersensitive GLP-1R form | Potency, µM (doses to about 45.6 µM), most hits filed as activators | 0.007% of 380,000 active | AID 624172
# D3 antag: D3 dopamine receptor (human) antagonism. P35462. max response, negative = inhibition, %. D3R cells, DiscoveRx beta-arrestin luminescence, antagonist mode; stronger effect = lower value. 2.5% of 360,000 active; in the data active = max response below about -50%; inconclusive = no clear call, values can overlap the other calls
#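 Cells expressing the human receptor were seeded at 1500 cells/well, incubated overnight at 37 degrees C in 5% CO2, then exposed to library compounds with dopamine controls for 90 minutes at 37 degrees C before luminescent detection.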
# A number is an active result; – = inactive; ? = inconclusive; · = no result given. In the library only some 4.3% were active in any assay of this set; here they are far more common. Unless noted, calls come from the whole dose curve; as a rule, active = well fitted curve in the direction sought with a large enough effect; inconclusive = small, poorly fitted or top-dose-only effect, or another doubt; inactive = no such curve, though single readings can be large; an effect the other way counts as inactive or inconclusive.
SMILES,GLP1R inv ag,D3 ag,GLP1R ag,D3 antag
COC(=O)c1cccc(C23CC4(C2)[C@H](CN(C)[C@@H]4c2ccccc2)C3c2ccccc2)c1 (some centres undefined),8.9µM,–,–,–
Cc1c(Cl)cccc1NC(=O)Cn1nnc(-c2nc(-c3ccccc3)no2)c1N,–,–,·,·
NC(=O)NC(CC(=O)NCCc1ccc(S(N)(=O)=O)cc1)c1ccccc1Cl (centres undefined),–,–,–,–
Cc1ccc(C(CNS(=O)(=O)c2ccccc2)N2CCN(C)CC2)cc1 (centres undefined),–,–,–,–
Cc1ccc(CNC(=O)CCCn2nc(C)n3c(cc4sccc43)c2=O)cc1,–,–,·,·
CC(C)c1ccc(NC(=O)c2cc(S(=O)(=O)NCc3ccccc3Cl)ccc2F)cc1,6.31µM,–,·,·
CC(C)(C)C(=O)OCCNc1nc(-c2ccccc2)nc2ccccc12,13µM,–,–,–
COc1ccccc1NC(=O)c1cc2n(n1)C(C(F)(F)F)CC(c1ccc3c(c1)OCO3)N2 (centres undefined),2µM,–,–,–
Nc1c(-c2nc(-c3cccs3)no2)nnn1-c1cccc(Cl)c1,–,–,·,·
COc1ccc(-c2[nH][nH]c(=O)c2NC(=O)c2ccccc2Br)cc1,–,–,–,-53
COC(=O)C1=C(C)N(c2ccc(OC)cc2)C(C)=C(C(=O)OC)C1c1ccc(OC)cc1,?,–,–,–
COc1ccc(-c2nc(NC(=O)c3cc(C(C)(C)C)nn3C)sc2C)cc1,–,40,–,–
CC1Nc2ncnc(N3CCc4ccccc4C3)c2N(Cc2ccccc2)C1=O (centres undefined),?,–,–,–
CCc1ccc(NC(=O)CN(c2ccc(Cl)cc2)S(=O)(=O)c2ccsc2C(=O)OC)cc1,3.16µM,–,·,·
Cc1ccc(C)c(N2CCN(C(=O)CCS(=O)(=O)c3ccc4c(c3)CC(=O)N4C)CC2)c1,–,–,·,·
CCN(CC)S(=O)(=O)c1ccc2oc(SCc3ccc(F)cc3)nc2c1,11µM,–,–,–
C(=C1NCCN1)c1cccc2ccccc12,·,·,–,·
Cc1nnc(NC(=O)c2nc(SC(C)C)ncc2Cl)s1,–,–,·,·
COc1ccc(C(Nc2cc(C)ccn2)c2ccc3ccc(C)nc3c2O)cc1 (centres undefined),–,–,–,-77.2
Cc1nc(N2CCN(c3ccccn3)CC2)c2c(C)c(C(=O)N3CCN(c4ccccc4F)CC3)sc2n1,–,–,–,–
Cn1cnnc1Sc1ccc(C(=O)OCC(=O)NC2CC2)cc1[N+](=O)[O-],–,–,–,–
C=CCn1c(SCC(=O)Nc2sc(C)c(C)c2C(=O)OCC)nnc1-c1sc(N)nc1C,–,–,–,–
COc1ccccc1NC(=S)NNC(=O)c1nn(C)c(C)c1Cl,–,–,–,-68.8
O=c1[nH]c(SCc2ccccc2)nc2c1CCCC2,–,–,·,·
Cc1ccc(OCc2cc(C(=O)N3CCC(C(O)C(C)C)CC3)no2)cc1C (centres undefined),11.2µM,–,–,–
SMILES,GLP1R inv ag,D3 ag,GLP1R ag,D3 antag
C[C@H](CO)N1C[C@H](C)[C@@H](CN(C)C(=O)NC2CCCCC2)Oc2c(NS(=O)(=O)c3ccc(F)cc3)cccc2C1=O,–,31,–,–
CCC(C)(C)NC(=O)CSc1nc(Cc2ccccc2)nc2ccccc12,4.5µM,–,–,–
COc1cc(/C=N/Nc2nc(Nc3ccccc3)nc(N3CCOCC3)n2)ccc1OC(=O)c1ccco1,4.47µM,–,–,–
COc1cc(C2C(C(=O)Nc3ccccc3C)=C(C)Nc3nc(SCc4cc(C)ccc4C)nn32)ccc1O (centres undefined),–,–,·,·
COc1cc(/C=C/c2ccc3cccc(O)c3n2)cc(Br)c1OC,4.5µM,–,?,-55
C=CC(=O)Nc1cc2c(Nc3ccc(F)c(Cl)c3)ncnc2cc1OCCCN1CCOCC1,·,–,·,·
CC1CCCCN1C/C=C/c1ccccc1[N+](=O)[O-] (centres undefined),–,–,–,–
CCCn1cnnc1CNC(=O)[C@H]1O[C@@H](n2ccc(N)nc2=O)[C@H](O)[C@@H]1O,–,–,–,–
Cc1cc(C)cc(NS(=O)(=O)c2ccc(N3CCCCS3(=O)=O)cc2)c1,?,–,·,·
COc1ccc(-c2ccc(-c3noc(-c4ccco4)n3)c(OC)n2)cc1,–,36.6,–,–
